The source of these data is PubChem BioAssay AID1347383 (Zoeller Lab, School of Medicine, Boston University, 2020).

The source made the active and inactive calls.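 How the source made its calls: active means cell survival after UV exposure 2 SD above solvent-only control wells at 10 µM, confirmed on one or two repeats; inactive means the rest.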

The nature of the test: cell survival after pyrene fatty acid photosensitization – ZR-82 cells, Analyticon library, screen 2, phospholipid biosynthesis inhibitor project, primary screen (AID 1347383).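 Further: survival reflects blocked phospholipid synthesis cutting uptake of the phototoxic fatty acid; compound and fatty acid exposure 3 h then viability read next day.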 The conditions noted are these: ZR-82 CHO cells, pyrene-fatty acid UV killing, CellTiter Blue; at 10 µM; peroxisome-deficient CHO-K1 variant; with DGAT-1, DGAT-2 and ACAT inhibitors. (In general: Resazurin is reduced to fluorescent resorufin, in cell work by metabolically active cells.)
As to `Oc1ccc([C@@H]2Oc3cc(O)cc(O)c3C[C@@H]2O)cc1`, the outcome was inactive.

Consider `O=C(/C=C/c1ccc(O)cc1)c1ccc(O)cc1O`, for which the result was inactive.

On to `C=CC(C)(O)CC[C@@]1(C)[C@H](C)CC[C@]2(C)[C@@H]1C[C@@H](O)[C@@H](O)[C@]2(C)O` (some centres undefined), for which the result was inactive.

Regarding `Cc1cc(O)cc2c(=O)oc(CC(C)O)cc12` (centres undefined), the outcome was inactive.

Regarding `Nc1ccccc1CCCCCCCCC(=O)O`, the outcome was inactive.

For `O=c1c(O)c(-c2ccc(O)cc2)oc2cc(O)cc(O)c12`, the outcome was inactive.

`CC1CCC2(C(=O)O)CCC3(C)C(C=CC4C5(C)CC(O)C(O)C6(C)COC(CC43C)C65)C2C1(C)O` (centres undefined): the result was inactive.

Take `C[N+](C)(C)C(Cc1c[nH]c2ccccc12)C(=O)[O-]` (centres undefined): the result was inactive.

As to `CCCCCC1CC(O)CC(=O)O1` (centres undefined), the result was inactive.

For the compound `CC/C=C\CC1C(=O)C=CC1(CCCCC1CCC(=O)O1)OC(C)=O` (centres undefined), the result was inactive.

As to `CCCc1c(C(=O)O)cc2c(c1O)C(=O)c1c(O)cccc1C2=O`, the outcome was inactive.

On to `OC1C(O)C(O)C(O)C(O)C1O` (centres undefined), for which the result was inactive.

With `O=C(O)CCC1OC(=O)C(O)=C1c1ccccc1` (centres undefined), the result was inactive.

For the compound `CC(=O)N[C@@H](C(=O)O[C@H]1CCC(C)(C)[C@@H]2CCC3=C(COC3=O)[C@@]12C)C(C)C`, the result was inactive.

Take `CC(C)=CCOc1ccc(/C=C/C(=O)c2ccc(O)cc2O)cc1`: the result was inactive.

Turning to `COc1cc(C[C@H]2C(=O)OC[C@@H]2Cc2ccc(OC)c(OC)c2)ccc1O`, the result was inactive.

As to `O=c1c(O)c(-c2c(O)cccc2O)oc2cc(O)cc(O)c12`, the result was inactive.

Consider `CC1=C(C)C(=O)OC(C(C)C2C(O)CC3C4C5OC5C5(O)CC=CC(=O)C5(C)C4CCC32C)C1` (centres undefined), for which the outcome was inactive.

Regarding `O=c1ccc2ccc(O)cc2o1`, the outcome was inactive.

As to `CC1=C[C@H]2[C@@H](CC1=O)[C@H](C)C[C@H](O)[C@H]2C(C)C`, the result was inactive.

Consider `COc1ccc(C2(O)c3ccccc3NC(=O)C2OC)cc1` (centres undefined), for which the outcome was inactive.

As to `COC1=C(C)C(=O)c2c(cc(O)c3c2OC(C)C3(C)CCC=C(C)C)C1=O` (centres undefined), the result was inactive.

Consider `COc1ccc(/C=C/C(=O)O)cc1OC`, for which the outcome was inactive.

Consider `C=C1C2=C(C(=O)N1OC)[C@H](O)[C@](C)(O)[C@H](CCCCC)O2`, for which the outcome was inactive.

For `Nc1c(O)cccc1C(=O)O`, the outcome was inactive.

Take `O=c1c(O)c(-c2cc(O)c(O)c(O)c2)oc2cc(O)cc(O)c12`: the outcome was inactive.

For the compound `CC1(O)CCC2C(C3C1CCC3(C)O)C2(C)C` (centres undefined), the result was inactive.

`CC1(C)CC2C3OC(O)C4(O)OC(C)(CC34)C2C1` (centres undefined): the outcome was inactive.

Consider `O=C(NC(CO)Cc1ccccc1)c1ccccc1` (centres undefined), for which the result was inactive.

As for `CC[C@H](C)C(=O)O[C@H]1CCC=C2C=C[C@H](C)[C@H](CC[C@H]3C[C@@H](O)CC(=O)O3)[C@H]21`, the result was inactive.

With `O=C1CC2OC(C(O)c3ccccc3)C(O1)C2O` (centres undefined), the result was inactive.

`CC1Cc2cc(O)c(O)cc2C(c2ccc(O)cc2)C1C` (centres undefined): the result was inactive.

For the compound `C=C1C[C@H](O)C[C@]2(C)CC[C@@H](C(C)(C)O)CC12` (some centres undefined), the result was inactive.

`CCCCCCCCCCCCC(O)/C=C/CCC(=O)O` (centres undefined): the result was inactive.

As for `C=C[C@@]12COC(=O)C(=C)[C@@H]1[C@@H](O)[C@H](C(=C)C(=O)OC)[C@@H](O)C2`, the outcome was inactive.

For `Oc1cc(O)cc(/C=C/c2ccc(O)c(O)c2)c1`, the outcome was inactive.

Consider `CC(=O)C(C)C1OC(CCO)c2cc(C)ccc2C1C` (centres undefined), for which the outcome was inactive.

For the compound `O=c1c(O)c(-c2ccc(O)cc2O)oc2cc(O)cc(O)c12`, the result was inactive.

With `CC1(C)CCC[C@@]2(C)C1C[C@H]1O[C@@]1(C)[C@]21CC[C@](C)(CC(=O)O)O1` (some centres undefined), the result was inactive.
